Assay outcomes: PubChem, National Center for Advancing Translational Sciences (NCATS)
The list is not random: actives were taken first. Their share in the collection is about 17%.
HepG2 tox: counter-screen for TGF-b inhibitors: cytotoxicity in HepG2 cells; HepG2 CAGA-GFP viability, ATP luminescence, 18 h; Potency, µM (series often up to 46.1 µM), hits mostly cytotoxic; 410,000 tested, 0.76% active; AID 588856
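CellTiter-Glo luminescence gave cytotoxicity after 18 hours at 37 degrees C. The cells were HepG2 CAGA-GFP in 1% FBS DMEM, stimulated with 500 pg/mL TGF-beta after compound addition. %Activity was normalised to no-cell wells (complete cell-killing) and DMSO (no toxicity), and curves were fitted and classified.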
TDP1 cell CPT: growth inhibition of DT40 Tdp1-/-;hTDP1 cells with camptothecin (screen for TDP1 inhibitors). chicken DT40 Tdp1-/-;hTDP1 cells + 20 nM CPT, ATP luminescence, 48 h. Potency, µM (series often up to 46.2 µM), actives largely listed as inhibitors. 420,000 tested, 12% active. AID 686979; note: nearly all actives have a fitted effect of over 55% in size
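Chicken DT40 Tdp1-/- cells stably complemented with human TDP1 were seeded at 400 cells/well in medium containing 20 nM camptothecin, exposed to pin-transferred compounds, and grown at 37 °C for at least 48 hr. Viability was read as ATP luminescence.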
ATXN2 expr inh: inhibitors of ATXN2 expression; HEK-293 ATXN2-luciferase reporter, luminescence, 24 h; Potency, µM (titrated, usually from 57 µM), usual class: inhibitors; 360,000 tested, 0.72% active; AID 1745845; note: nearly all actives have a fitted effect of over 55% in size
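ATXN2-luciferase reporter cells (luciferase flanked by upstream and downstream ATXN2 gene portions) were treated 24 h at 37 °C with compounds at up to 57 uM. SteadyGlo luminescence gave expression; GF-AFC fluorescence gave viability.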
TGFb SMAD3 inh: TGF-b pathway inhibition; HepG2 CAGA-GFP TGF-b/SMAD3 reporter, GFP fluorescence, 18 h; TGF-beta stimulated, 500 pg/mL final; Potency, µM (highest dose often 46.1 µM), hits mostly inhibitors; 410,000 tested, 1.2% active; AID 588855; note: nearly all actives have a fitted effect of over 65% in size
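Per well, imaged GFP fluorescence of HEPG2 CAGA-GFP cells gives the signal; cells get compound, then TGF-beta (500 pg/mL final), 18 h at 37 degrees C; %Activity versus -TGF-beta and +DMSO controls.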
ATXN viability: cell viability loss in ATXN counter-screen; S2 cells (HEK-293 line with an ATXN2-luciferase reporter) viability, CellTiter-Fluor protease fluorescence, 24 h; Potency, µM (titrated, usually from 56.7 µM), actives largely listed as cytotoxic; 400,000 tested, 0.49% active; note: nearly all actives have a fitted effect of over 40% in size
DT40 TDP1 no CPT: qHTS for Inhibitors of human tyrosyl-DNA phosphodiesterase 1 (TDP1): qHTS in cells in absence of CPT. DT40 Tdp1-/- hTDP1 cells, no CPT, ATP luminescence, 48 h. Potency, µM (doses to about 46.2 µM), actives largely listed as inhibitors. 420,000 tested, 15% active. AID 686978, 2013; note: nearly all actives have a fitted effect of over 55% in size
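DT40 Tdp1-/-;hTDP1 cells, no CPT (DMSO vehicle only), 400 cells/well; compounds pin-transferred; ≥48 hr, 37 °C; CellTiter-Glo 30 min RT dark, luminescence read.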
Hits are given with their value; - = inactive; ? = inconclusive; . = not tested or not shown; [ ] = remark or other dose. Calls come from the whole dose curve; as a rule, active = well fitted curve in the direction sought with a large enough effect; inconclusive = small, poorly fitted or top-dose-only effect, or another doubt; inactive = no such curve, though single readings can be large; an effect the other way counts as inactive or inconclusive.

SMILES	HepG2 tox	TDP1 cell CPT	ATXN2 expr inh	TGFb SMAD3 inh	ATXN viability	DT40 TDP1 no CPT
CC1=N/C(=C\c2ccc([N+](=O)[O-])cc2)C(=O)N1c1ccc(Cl)cc1	-	?	-	-	-	?
Cc1cc(C)cc(NC(=O)CSc2oc(-c3ccccc3)nc2S(=O)(=O)c2ccccc2)c1	-	18µM	-	-	-	23µM
O=S(=O)(c1ccccc1)c1nc(Nc2cccc(O)c2)sc1Cl	-	?	-	?	-	?
CCS(=O)(=O)NCC(c1ccco1)N1CCN(c2ccc(OC)cc2)CC1 (configuration not stated)	-	-	.	-	.	-
COc1ccc(Br)c2c1-c1nc(NC(=O)c3ccccc3SC)sc1C2	-	?	.	?	.	?
C=CCNC(=O)C1CC(=O)N(c2ccc(OCC(=O)Nc3ccc(Cl)cc3)cc2)C1 (configuration not stated)	-	-	-	-	-	?
COc1ccc(CNCC(O)COc2ccc3[nH]c(=O)ccc3c2)cc1OC (configuration not stated)	.	-	.	.	-	-
COc1ccccc1NC(=O)Nc1nnc(C(C)C)s1	-	-	-	-	-	-
CCc1ccc(-c2cc(C(=O)N/N=C/c3c[nH]c4ccccc34)[nH]n2)cc1	-	16µM	-[11.3 µM]	?	?	6.5µM
C=C(C)COc1ccc(-c2nc(N)ncc2-c2ccc(OC)c(OC)c2)c(O)c1	-	?	-	-	-	?
Cc1ccc2nc(NC(=O)c3cc(-c4ccco4)nc4ccccc34)sc2c1	-	?	-	-	-	?
Cc1cccc(-c2cccc3nccn23)c1	-	?	-	-	-	?
CCOC(=O)Cn1cc(C(=O)c2ccco2)c2ccccc21	-	-	32µM	-	?	?
CCN(CC)S(=O)(=O)c1ccc(F)cc1	-	-	-	-	-	-
O=C(NCc1ccccc1)C(c1ccccc1F)n1c(=O)c(-c2ccccc2)nc2ccccc21 (configuration not stated)	.	16µM	.	.	.	?
CC1(C)CC(=O)N(c2cc(Cl)cc(Cl)c2)C(=O)C1	-	-	-	-	-	-
O=[N+]([O-])c1cc2oc3c(c2c(C=NCc2ccccc2)c1O)CCCC3	-	8.2µM	-	-	?	14.6µM
Cc1cc(N2CCN(C)CC2)nc2ccc(NC(=O)c3ccc(Br)o3)cc12	-	?	-	-	?	18.4µM
c1cc(SC2CCCCC2)cc(-c2nc3cnccn3c2NC2CCCCC2)c1	15.8µM	?	?	-	.	?
NC(=S)Nc1ccc(Cl)c(Cl)c1	-	11.6µM	.	-	?	9.2µM
O=C(O)Cc1cccc(=O)c(O)c1C(=O)O	-	-	-	-	-	-
Cc1ccc(S(=O)(=O)c2nc(/C=C/c3ccccc3)oc2N2CCC(C(N)=O)CC2)cc1	-	?	.	-	-	?
O=C(c1ccccc1F)n1c2c(c3ccccc31)CCCC2	-	23.1µM	-	-	-	?
CN1CCN(C(=S)NC(=O)c2ccc(Br)cc2)CC1	-	?	-	-	-	5.17µM
Cc1nn(-c2ccccc2)c(OC(=O)c2ccccc2Cl)c1S(=O)(=O)c1ccccc1	-	-	-	-	-	-
O=S1(=O)N[C@@H](Cc2ccccc2)COc2cc(N3CCC[C@@H]3CO)ccc21	.	?	-	.	-	16µM
O=S(=O)(c1ccccc1)N1CCC(c2ccncc2)CC1	-	-	.	?	.	20.6µM
